The values that follow come from PubChem BioAssay (NCATS).

One test deals with CRL-7250. In words: Cytotoxic Profiling of Annotated Libraries Using Quantitative High-Throughput Screening (AID 1296008). For max response: % is set by controls: 0 for no effect and ±100 for the full control effect. Note: potency is the fitted concentration of half-maximal effect. To be noted: Five cell lines viability, CellTiter-Glo ATP luminescence, 48-72 h; max response: stronger effect = lower value. An outline of the steps:
(§1)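 Cells exposed to compounds for 48 or 72 hr at 37 degrees Celsius. Viability read as ATP-coupled luminescence with CellTiter-Glo after 10 min at room temperature.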
A general note: In ATP-based viability assays light output follows the ATP content of the culture.

Another test concerns HEK293. The description is as above. Particulars: Five cell lines viability, CellTiter-Glo ATP luminescence, 48-72 h; max response: stronger effect = lower value. The method in brief: as §1
Test [1] relates to HaCat. Described as above. To be noted: Five cell lines viability, CellTiter-Glo ATP luminescence, 48-72 h; max response: stronger effect = lower value. The method in brief:
as §1

The subject of another test is KB-3-1. Described as above. To be noted: Five cell lines viability, CellTiter-Glo ATP luminescence, 48-72 h; max response: stronger effect = lower value. An outline of the steps: as §1
In the next test the test system is NIH3T3. Described as above. Particulars: Five cell lines viability, CellTiter-Glo ATP luminescence, 48-72 h; max response: stronger effect = lower value. The method in brief:
as §1

For test [2], the system named is HACAT. In words: qHTS assay to identify novel small-molecules to repurpose for Merkel cell carcinoma treatment (AID 1296009). To be noted: MCC and control cell lines, CellTiter-Glo viability, 72 h; at 44.8 µM (top of the series) unless noted. The method in brief:
(§2)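 CellTiter-Glo luminescence after 72 hr compound exposure at 37 degree celsius gave cell viability. Libraries NPC and MIPE were run as 8- and 11-point dose responses; RLUs normalized to DMSO (negative) and no-cell (cytotoxicity) controls.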

In a further test the test system is HEK293T. Described as above. Particulars: MCC and control cell lines, CellTiter-Glo viability, 72 h; series mostly up to 44.8 µM. The method in brief:
as §2

Another test concerns TAB113. In words: qHTS profiling for inhibitors of Plasmodium falciparum proliferation (AID 504749).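 Note: 0% = DMSO vehicle and full inhibition = artemisinin control.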 To be noted: P. falciparum in erythrocytes, SYBR Green DNA, 72 h; series mostly up to 28.7 µM. The method in brief: (§3)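 SYBR Green fluorescence (ex 485 nm, em 535 nm) reports parasite DNA after 72 h compound exposure of infected red cells at 0.3% parasitemia, 2.5% hematocrit; signal normalized to 0.29 uM artemisinin and vehicle wells.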
In general terms: Quantitative high-throughput screening tests each substance at several concentrations.

A further test relates to TAB165. The description is as above. To be noted: P. falciparum in erythrocytes, SYBR Green DNA, 72 h; series mostly up to 28.7 µM. The method in brief:
as §3

The next test relates to W2. The description is as above. Particulars: P. falciparum in erythrocytes, SYBR Green DNA, 72 h; series mostly up to 28.7 µM. The method in brief: as §3

SMILES strings stand for the structures. “And” between values parts separate entries of the source, which are not always exact repeats. Equal entries are not always repeated. Inconclusive results are not listed. A number with no mark means an inactive call. The source made the active and inactive calls. Calls come from the whole dose curve; as a rule, active = well fitted inhibition curve with a large enough effect; inconclusive = small, poorly fitted or top-dose-only effect; inactive = flat fitted curve, though single readings scatter.
Note: nearly all actives have a fitted effect of over 60% in size.

As for `NC[C@H]1O[C@H](O[C@H]2[C@@H](O)[C@@H](O[C@H]3O[C@H](CO)[C@@H](O)[C@H](N)[C@@H]3O)[C@H](N)C[C@@H]2N)[C@H](N)C[C@H]1O`, the max response with CRL-7250 is -1.47%; in the test on HEK293, 0.89%; in the test on KB-3-1, 1.19%; with NIH3T3, -1.89%. The result with HaCat [1] and with HACAT [2] was inactive.

For `c1coc(CNc2ncnc3nc[nH]c23)c1`, the call in the test with CRL-7250, in the test with HEK293, in the test with HaCat [1] and in the test with HACAT [2] was inactive. The max response was -3.01% in the test with KB-3-1 and 0.142% with NIH3T3. The Potency result in the test with HEK293T is “inactive”.

Consider `Nc1cccc2c1C(=O)N(C1CCC(=O)NC1=O)C2=O` (centres undefined), for which the max response with CRL-7250 is 1.13%; with HEK293, -10.8%; in the test with KB-3-1, -7.31%; in the test on NIH3T3, -1.24%. The result in the test with HaCat [1] and with HACAT [2] was inactive.

Regarding `Cc1cc(O)c2c(c1)C(=O)c1cccc(O)c1C2=O`, the call in the test with CRL-7250 and with HEK293 was inactive. Besides, the max response with HaCat [1] is -2.05%; in the test with KB-3-1, 4.24%; in the test on NIH3T3 it was 4.67%. In the test on HEK293T, the Potency result is “inactive”.

Regarding `c1cc(CN2CCCNCCNCCCNCC2)ccc1CN1CCCNCCNCCCNCC1`, the max response is -0.856% in the test with CRL-7250, -12.9% in the test on HaCat [1], -8.95% in the test on KB-3-1 and -1.27% with NIH3T3. Further, in the test with HEK293, the compound was classed as inactive. For the same compound, the Potency result in the test on HEK293T was “inactive”.

Turning to `CC1(C)O[C@@H]2C[C@H]3[C@@H]4CCC5=CC(=O)C=C[C@]5(C)[C@@H]4[C@@H](O)C[C@]3(C)[C@]2(C(=O)CO)O1`, the values for the max response with CRL-7250 and in the test with NIH3T3 were -21.1% and -5.4%, respectively. Also, the compound was called inactive with HEK293, with HaCat [1], in the test with KB-3-1 and in the test with HACAT [2]. The Potency result in the test with HEK293T is “inactive”.

Turning to `CN(CC(=O)N(Cc1ccc(C2CCCCC2)cc1)c1ccc(C(=O)O)c(O)c1)S(=O)(=O)c1c(F)c(F)c(F)c(F)c1F`, the result with CRL-7250, in the test on HEK293 and with NIH3T3 was inactive. For the same compound, the max response in the test with HaCat [1] is -3.31%. Also, the Potency entry with HEK293T was “inactive”.

Take `Cn1cnc2c(F)c(Nc3ccc(Br)cc3F)c(C(=O)NOCCO)cc21`: the Potency in the test on CRL-7250 was 23.5 µM (active) and 7.31 µM (active). In addition, the max response was -7.34% in the test with HEK293; -0.774% and -5.49% in the test with KB-3-1.

For the compound `C=CC(=O)Nc1cccc(Nc2nc(NC3CCC(N(C)C)CC3)nc3c2ncn3C(C)C)c1` (centres undefined), the Potency was 590 nM (active) with CRL-7250, 1320 nM (active) in the test on HEK293, 7430 nM (active) with HaCat [1] and 14800 nM (active) with NIH3T3.

For `CCN1CCN(C(=O)N[C@H](C(=O)N[C@@H]2C(=O)N3C(C(=O)O)=C(CSc4nnnn4C)CS[C@@H]23)c2ccc(O)cc2)C(=O)C1=O`, the values for the max response in the test with CRL-7250, in the test with HaCat [1] and in the test with NIH3T3 were 2.05%, 2.66% and 3.36%, respectively. The compound was called inactive in the test with HEK293 and in the test with KB-3-1. The outcome in the test with HEK293T was “inactive [at 9.27 µM]”.

As to `COC(=O)[C@@H]1[C@H]2C[C@@H]3c4[nH]c5ccccc5c4CCN3C[C@@H]2CC[C@@H]1O`, the call in the test on CRL-7250, in the test with HEK293, with HaCat [1] and in the test on HACAT [2] was inactive. Further, the results for the max response in the test with KB-3-1 and in the test on NIH3T3 were 1.87% and -9.61%, respectively. For the same compound, the Potency entry in the test with HEK293T is “inactive”.

Consider `CCC(C=C[C@@H]1OC(=O)C=C[C@H]1C)=C[C@H](C)CC=CC(C)=C[C@@H](C)C(=O)[C@@H](C)[C@H](O)[C@@H](C)CC(C)=CC(=O)O`, for which the Potency in the test on CRL-7250 was 55.3 nM (active); in the test on HEK293, 17.5 nM (active); in the test with HaCat [1], 110 nM (active); in the test with NIH3T3, 124 nM (active).

For `O=C1c2c(O)cccc2[C@@H]([C@@H]2O[C@H](CO)[C@@H](O)[C@H](O)[C@H]2O)c2cc(CO)cc(O)c21`, the max response is -3.91% in the test on CRL-7250, -8.19% in the test with HaCat [1] and 4.49% in the test with NIH3T3. In addition, the result in the test on HEK293 and in the test on KB-3-1 was inactive. In the test with HEK293T, the Potency result is “inactive”.

In the case of `COc1cc(C=CC(=O)CC(=O)C=Cc2ccc(O)c(OC)c2)ccc1O`, the Potency in the test on CRL-7250 was 34000 nM (active); in the test on HEK293 it was 24100 nM (active); in the test on KB-3-1 it was 38200 nM (active).

Take `Oc1cc(-c2nc(-c3ccccc3)[nH]c2-c2ccncc2)ccc1Cl`: the max response with CRL-7250 is -23.8%; in the test on KB-3-1 it was -18.3%. In the test on HEK293, the Potency is 23500 nM (active).

Consider `Nc1nc2c(c(=O)[nH]1)N(C=O)[C@H](CNc1ccc(C(=O)N[C@@H](CCC(=O)O)C(=O)O)cc1)CN2`, for which the Potency entry in the test on TAB113, with TAB165 and in the test on W2 was “inactive” throughout. Besides, the figures for the max response in the test on CRL-7250, in the test on HEK293 and in the test with KB-3-1 were -8.32%, -23.4% and 3.69%, respectively. Also, the call in the test with HaCat [1], in the test on NIH3T3 and with HACAT [2] was inactive.

On to `C=C(C)[C@@H]1CC[C@]2(C)CC[C@]3(C)[C@H](CC[C@@H]4[C@@]5(C)CC[C@H](O)C(C)(C)[C@H]5CC[C@]43C)[C@@H]12`, for which the max response is -9.28% with CRL-7250 and 8.9% in the test with KB-3-1. The result in the test on HEK293, in the test with HaCat [1], with NIH3T3 and with HACAT [2] was inactive. Moreover, the Potency entry with HEK293T was “inactive”.

As for `FC(F)(F)c1ccc(Nc2nc3ccc(Oc4ccnc(-c5ncc(C(F)(F)F)[nH]5)c4)cc3[nH]2)cc1`, the Potency with CRL-7250 is 13.2 µM (active) and 14.6 µM (active). For the same compound, the max response in the test with HaCat [1] is -7.61% and -42.8%.

Turning to `CCS(=O)(=O)Nc1ccc2[nH]c(O)c(C(=Nc3ccc(CN4CCCCC4)cc3)c3ccccc3)c2c1`, the Potency with CRL-7250 was 1320 nM (active); with HEK293, 743 nM (active); in the test with KB-3-1 it was 9350 nM (active); in the test with NIH3T3, 264 nM (active).

As for `Cn1cc(CNCC2CCN(c3ncc(C(=O)NO)cn3)CC2)c2ccccc21`, the Potency was 332 nM (active) in the test on CRL-7250, 662 nM (active) with HaCat [1], 132 nM (active) with KB-3-1 and 526 nM (active) in the test on NIH3T3.

In the case of `COC1=C2C[C@@H](C)C[C@H](OC)[C@@H](O)[C@@H](C)C=C(C)[C@H](OC(N)=O)[C@@H](OC)C=CC=C(C)C(=O)NC(=CC1=O)C2=O`, the Potency is 7430 nM (active) in the test on CRL-7250, 4690 nM (active) in the test with HEK293, 2090 nM (active) in the test with KB-3-1 and 9350 nM (active) in the test on NIH3T3.
